# In the library only some 2.6% were active in any assay of this set; here they are far more common.
# KKLEB cytotox – cytotoxicity in KKLEB CF airway cells, primary screen, cytotoxicity control for CF NF-kB inhibitor project, cell-based, uHTS, fluorescence assay plates; KKLEB CF airway cells viability, ATPlite luminescence, overnight; active compounds read low; cells stimulated with P. aeruginosa culture filtrate; activity change (cytotoxicity), % at 5 µM; 0.36% of 360,000 active; AID 602141, 2011;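 active means corrected activity change at or below -50% at 5 µM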
# TWEAK Fn14 block – inhibitors of TWEAK-Fn14 signaling, primary screen, luciferase reporter cells, uHTS. TWEAK-stimulated Fn14 reporter cells, luciferase luminescence, 8 h. inhibition, % at 10 µM. 2% of 360,000 active. AID 1159606, 2016; in the data active means inhibition above about 50%
# EWS-Fli block – EWS/Fli-driven NR0B1 reporter inhibitors, primary screen, A673 cells, NR0B1 luciferase, luminescence, MLPCN library; viability-normalised; 0.67% of 350,000 active; inhibition, % at 12.6 µM;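 active means mean inhibition of at least 50% after viability correction, with every replicate also passing that limit; inconclusive means mean reaches 50% but only one of two replicates passes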;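 further: firefly luciferase signal divided by Alamar Blue viability fluorescence both relative to DMSO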
# CF NFkB inh – inhibitors of PAF-induced NF-kB signaling, primary screen, cell-based, GFP fluorescence, uHTS; KKLEB NF-kB-GFP reporter, GFP fluorescence overnight; inhibition, % at 5 µM; 0.86% of 360,000 active; AID 588850, 2011;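 active means at least 50% inhibition at 5 µM, scaled per plate between neutral and stimulator controls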;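 further: PAF is a Pseudomonas aeruginosa culture filtrate used as stimulus; plate controls were PAF-stimulated DMSO wells for no effect and unstimulated DMSO wells for full effect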
# TROY signal inh – inhibitors of TROY-driven NF-kB signaling, primary screen, Q293 LMP1-TROYcd cells, NF-kB luciferase, uHTS. Q293 LMP1-TROYcd NF-kB luciferase reporter, 4 h. inhibition, % at 10 µM. 0.98% of 360,000 active. AID 1347056, 2019;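 active means compounds whose plate-normalised and pattern-corrected inhibition of the luciferase reporter signal at the single screening dose is 50% or more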
# LGR2 antag – inhibitors of bursicon-induced LGR2 CRE-luciferase signal, primary screen, cell-based, HEK293, CRE-luciferase reporter, bursicon stimulation; Drosophila bursicon receptor LGR2 (rickets); bursicon-stimulated, 4 h; inhibition, % at 9.99 µM; 0.35% of 380,000 active;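 active means drop in luminescence signal, shown as inhibition above about 50% in the replicate tests, limit read from the data, passing the limit was not always enough; inconclusive means probably only some replicates passing the limit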;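 further: agonist challenge used bursicon conditioned medium at about half maximal strength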
# Numbers without * were called inactive; ? = inconclusive; . = no result given; ! = not confirmed by another sample.
SMILES,KKLEB cytotox,TWEAK Fn14 block,EWS-Fli block,CF NFkB inh,TROY signal inh,LGR2 antag
COc1cc2[nH]c(=O)n(CCCCCC(=O)N3CC=C(c4ccccc4)CC3)c(=O)c2cc1OC,-27,59*,.,-1,26,.
CN1c2ccc(-c3cccc(F)c3)cc2[C@H]2[C@H](CCN2C(=O)Cc2cccnc2)[C@H]1CO,.,.,10,.,.,8
N#Cc1c(N2CCCC(O)C2)nc(N)c2c(N)nc3c(c12)CC(=O)N3C12CC3CC(CC(C3)C1)C2 (stereo unspecified),-4,76*,.,58*,11,.
CCN=c1scc(C)n1/N=C/c1cc(Br)c(O)c(OC)c1,11,-26,-13,-16,58*,-33
C[C@H](CO)N1C[C@H](C)[C@H](CN(C)Cc2ccc(C(=O)Nc3ccccc3N)cc2)Oc2c(NS(C)(=O)=O)cccc2C1=O,.,.,37,.,.,2
COc1ccc(OCCC(=O)OCC(=O)Nc2ccc(Br)cc2)cc1,6,-14,0,-6,16,-2
CC(=O)N(C)C[C@H]1Oc2cc(-c3cccc(C#N)c3)ccc2S(=O)(=O)N([C@H](C)CO)C[C@@H]1C,.,.,0,.,.,8
CC(=O)/C=C(/C)NC(Cc1c[nH]c2ccccc12)C(=O)O (stereo unspecified),7,1,5,-4,51*!,-2
CCOC(=O)C1=C(c2ccccc2)NC(=O)NC1c1ccc(O)c(Cl)c1 (stereo unspecified),20,73*,68*,-7,8,6
Cc1noc(C)c1S(=O)(=O)Nc1ccc2c(c1)C(=O)N([C@H](C)CO)C[C@@H](C)[C@@H](CN(C)S(C)(=O)=O)OCCCC[C@H](C)O2,.,.,-15,.,.,6
O=C(CSc1ncnc2c(-c3ccc(Cl)cc3)nsc12)c1ccccc1,15,40,-29,-11,57*,-3
C/C(=C(/NC(=O)c1ccccc1)C(=O)O)c1ccco1,6,87*,-1,-7,6,-4
C[C@H]1CCCCO[C@@H](CN(C)C(=O)c2ccncc2)[C@@H](C)CN([C@@H](C)CO)C(=O)c2cc(N(C)C)ccc2O1,.,.,-2,.,.,-4
COc1ccc(S(=O)(=O)N2CCCCN3[C@@H](CO)[C@H](c4ccc(-c5cccnc5)cc4)[C@@H]3C2)cc1,.,.,.,.,.,34
C[C@@H]1CN([C@H](C)CO)C(=O)c2cc(NC(=O)Cn3cnnn3)ccc2O[C@H]1CN(C)S(C)(=O)=O,.,.,4,.,.,-2
COc1ccc(NC(=O)Nc2ccc3c(c2)[C@H]2C[C@H](CC(=O)N4CCOCC4)O[C@H](CO)[C@H]2O3)cc1,.,.,1,.,.,13
Cc1cc(NCc2ccccc2)n2ncc(-c3ccccc3)c2n1,-2,17,-66,-13,14,-111
CCC1NC(=O)c2cc3ccccc3cc2-n2c1nc1cc(C)cc(C)c1c2=O (stereo unspecified),-11,-30,8,-6,-9,-5
CC(C)N(C[C@H]1[C@@H](c2ccccc2)[C@H](CO)N1S(C)(=O)=O)C(=O)CN(C)C,.,.,-3,.,.,-9
CCOc1ccc(CNC(=O)c2ccc(Sc3ccc(Cl)cc3)c(NC(C)=O)c2)cc1,-1,28,.,-4,27,7
C[C@H]1CN([C@@H](C)CO)C(=O)c2cccc(NC(=O)Nc3ccccc3)c2O[C@H]1CN(C)C(=O)Nc1ccc(F)cc1,.,.,-4,.,.,-5
COc1cccc(CN(C)CC(=O)Nc2cccc(C(F)(F)F)c2)c1OC,-12,74*,9,0,6,10
CCN(CC)c1ccc(N2C(=O)/C(=C/c3cccnc3)SC2=S)cc1,-39,26,.,56*,4,.
O=C(NC1CCCCCCC1)c1cc(F)c(F)cc1Cl,3,-30,-93,6,-42,-27
COc1ccc(C2NC(=S)NC3=C2CCCC3=C2SCCS2)cc1 (stereo unspecified),-28,-115,63*,11,4,-5
c1ccc(-c2cn3nc(-c4ccccc4)sc3n2)cc1,-60*,86*,.,-9,61*,.
CCC(=O)n1nc(-c2ccc(Cl)cc2)nc1SC,-1,77*,.,-1,-31,.
